Results as given in the supplement of paper PMC4466140.

Legend:
Test in all cases: SPOT peptide array binding signal intensity (averaged, normalized) (arbitrary units (background-subtracted, floor 0; scale differs between SH3 domains)); higher = stronger binding of the SH3 domain to the peptide
SpBzz1-D2 = target: SpBzz1-D2
Procedure, shortened: (§1)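 To measure binding, SH3 domains from four yeast species were fused to GST, expressed in E. coli BL21(DE3) and purified on glutathione Sepharose. Each domain was incubated at 10 μg/ml overnight at 4°C on cellulose membranes with synthetic 15-mer peptides whose cysteines were replaced by serines. Anti-GST antibody, an HRP anti-mouse secondary and luminol were used for detection, and images were quantified with Genespotter. Reported binding signal is normalized, background-subtracted spot intensity averaged over replicates, in arbitrary units that differ between domains.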

SpCyk3 = target: SpCyk3
Procedure, shortened: as §1

SpHof1 = target: SpHof1
Procedure, shortened: as §1

SpHof1-2 = target: SpHof1-2
Procedure, shortened: as §1

SpHof1-3 = target: SpHof1-3
Procedure, shortened: as §1

SpHse1 = target: SpHse1
Procedure, shortened: as §1

SpLsb1 = target: SpLsb1
Procedure, shortened: as §1

SpLsb4 = target: SpLsb4
Procedure, shortened: as §1

SpMyo1 = target: SpMyo1
Procedure, shortened: as §1

SpNbp2 = target: SpNbp2
Procedure, shortened: as §1

SpPex13 = target: SpPex13
Procedure, shortened: as §1

SpRvs167 = target: SpRvs167
Procedure, shortened: as §1

SpSla1-D1-D2 = target: SpSla1-D1-D2
Procedure, shortened: as §1

SpSla1-D3 = target: SpSla1-D3
Procedure, shortened: as §1

AgAbp1 = target: AgAbp1
Procedure, shortened: as §1

AgBbc1 = target: AgBbc1
Procedure, shortened: as §1

AgBem1-D1 = target: AgBem1-D1
Procedure, shortened: as §1

AgBzz1-D1 = target: AgBzz1-D1
Procedure, shortened: as §1

AgBzz1-D2 = target: AgBzz1-D2
Procedure, shortened: as §1

AgCyk3 = target: AgCyk3
Procedure, shortened: as §1

AgFus1 = target: AgFus1
Procedure, shortened: as §1

AgHof1 = target: AgHof1
Procedure, shortened: as §1

AgHse1 = target: AgHse1
Procedure, shortened: as §1

AgLsb1 = target: AgLsb1
Procedure, shortened: as §1

AgLsb4 = target: AgLsb4
Procedure, shortened: as §1

AgMyo5 = target: AgMyo5
Procedure, shortened: as §1

AgNbp2 = target: AgNbp2
Procedure, shortened: as §1

AgRvs167 = target: AgRvs167
Procedure, shortened: as §1

AgSho1 = target: AgSho1
Procedure, shortened: as §1

AgSla1-D1-D2 = target: AgSla1-D1-D2
Procedure, shortened: as §1

AgSla1-D3 = target: AgSla1-D3
Procedure, shortened: as §1

CaAbp1-D1 = target: CaAbp1-D1
Procedure, shortened: as §1

CaAbp1-D2 = target: CaAbp1-D2
Procedure, shortened: as §1

CaBbc1 = target: CaBbc1
Procedure, shortened: as §1

CaBem1-D1 = target: CaBem1-D1
Procedure, shortened: as §1

CaBzz1-D1 = target: CaBzz1-D1
Procedure, shortened: as §1

CaBzz1-D2 = target: CaBzz1-D2
Procedure, shortened: as §1

CaCyk3 = target: CaCyk3
Procedure, shortened: as §1

CaFus1 = target: CaFus1
Procedure, shortened: as §1

CaHof1 = target: CaHof1
Procedure, shortened: as §1

CaHse1 = target: CaHse1
Procedure, shortened: as §1

CaLsb1 = target: CaLsb1
Procedure, shortened: as §1

CaLsb4 = target: CaLsb4
Procedure, shortened: as §1

CaMyo5 = target: CaMyo5
Procedure, shortened: as §1

Binder: RKNRAPPQRPRFNRE
- SPOT peptide array binding signal intensity (SpBzz1-D2): 23
- SPOT peptide array binding signal intensity (SpCyk3): 9.5
- SPOT peptide array binding signal intensity (SpHof1): 200
- SPOT peptide array binding signal intensity (SpHof1-2): 13.5
- SPOT peptide array binding signal intensity (SpHof1-3): 286
- SPOT peptide array binding signal intensity (SpHse1): 253
- SPOT peptide array binding signal intensity (SpLsb1): 190
- SPOT peptide array binding signal intensity (SpLsb4): 707
- SPOT peptide array binding signal intensity (SpMyo1): 14
- SPOT peptide array binding signal intensity (SpNbp2): 307
- SPOT peptide array binding signal intensity (SpPex13): 32
- SPOT peptide array binding signal intensity (SpRvs167): 67.8
- SPOT peptide array binding signal intensity (SpSla1-D1-D2): 48
- SPOT peptide array binding signal intensity (SpSla1-D3): 7

Binder: LFMKGTPEFPKSGFS
- SPOT peptide array binding signal intensity (AgAbp1): ≤ 0
- SPOT peptide array binding signal intensity (AgBbc1): 12.5
- SPOT peptide array binding signal intensity (AgBem1-D1): 224
- SPOT peptide array binding signal intensity (AgBzz1-D1): 8.5
- SPOT peptide array binding signal intensity (AgBzz1-D2): 7
- SPOT peptide array binding signal intensity (AgCyk3): ≤ 0
- SPOT peptide array binding signal intensity (AgFus1): 479
- SPOT peptide array binding signal intensity (AgHof1): 7
- SPOT peptide array binding signal intensity (AgHse1): 104
- SPOT peptide array binding signal intensity (AgLsb1): ≤ 0
- SPOT peptide array binding signal intensity (AgLsb4): 5
- SPOT peptide array binding signal intensity (AgMyo5): 5
- SPOT peptide array binding signal intensity (AgNbp2): 208
- SPOT peptide array binding signal intensity (AgRvs167): 0.667
- SPOT peptide array binding signal intensity (AgSho1): 248
- SPOT peptide array binding signal intensity (AgSla1-D1-D2): 4
- SPOT peptide array binding signal intensity (AgSla1-D3): 5
- SPOT peptide array binding signal intensity (CaAbp1-D1): 291
- SPOT peptide array binding signal intensity (CaAbp1-D2): 224
- SPOT peptide array binding signal intensity (CaBbc1): 40.5
- SPOT peptide array binding signal intensity (CaBem1-D1): 272
- SPOT peptide array binding signal intensity (CaBzz1-D1): 182
- SPOT peptide array binding signal intensity (CaBzz1-D2): 58.8
- SPOT peptide array binding signal intensity (CaCyk3): 7.5
- SPOT peptide array binding signal intensity (CaFus1): 914
- SPOT peptide array binding signal intensity (CaHof1): ≤ 0
- SPOT peptide array binding signal intensity (CaHse1): 113
- SPOT peptide array binding signal intensity (CaLsb1): 3.5
- SPOT peptide array binding signal intensity (CaLsb4): 196
- SPOT peptide array binding signal intensity (CaMyo5): 40.2
